Bioassay records deposited in PubChem by several laboratories.
Shn3 3UTR inh = reduction of Shn3 3'UTR firefly luciferase signal, primary screen, Schnurri-3 inhibitor project, cell-based, Clone20 osteoblasts, set 2. Clone20 osteoblast Shn3 3'UTR firefly luciferase, 24 h. inhibition, % at 12.5 µM. 360,000 tested, 0.52% active. AID 588674, 2011;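 active means mean inhibition of at least 75% with every replicate also reaching 75%; inconclusive means mean inhibition at least 75% but some replicate below; inactive means mean inhibition below 75%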
EBV LMP1 NFkB = EBV LMP1-driven NF-kappaB luciferase reporter inhibitors, primary screen, cell-based, luminescence, single point; LMP1-induced NF-kappaB luciferase reporter cells; inhibition, % at 12.5 µM; 350,000 tested, 0.69% active; in the data active means inhibition above about 41%; inconclusive means no clear call, values can overlap the other calls
TRPM1 prom inh = inhibitors of MITF-dependent TRPM1 promoter reporter, primary screen, cell-based, SK-MEL-5, single point, luciferase | AID 488899, 2010 | 330,000 tested, 0.83% active | inhibition, % at 12.5 µM | SK-MEL-5 TRPM1 promoter luciferase, 24 h;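 active means mean inhibition across replicates of 60% or more, whatever share of single replicates reaches that level; inconclusive means some that reach 60%, reason not given; inactive means mean inhibition across replicates below 60%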
TROY NFkB inh = inhibitors of TROY-driven NF-kB signaling, primary screen, Q293 LMP1-TROYcd cells, NF-kB luciferase, uHTS; AID 1347056, 2019; inhibition, % at 10 µM; 360,000 tested, 0.98% active; Q293 LMP1-TROYcd NF-kB luciferase reporter, 4 h;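 active means compounds whose plate-normalised and pattern-corrected inhibition of the luciferase reporter signal at the single screening dose is 50% or more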
TWEAK Fn14 block = inhibitors of TWEAK-Fn14 signaling, primary screen, luciferase reporter cells, uHTS | 360,000 tested, 2% active | inhibition, % at 10 µM | TWEAK-stimulated Fn14 reporter cells, luciferase luminescence, 8 h; in the data active means inhibition above about 50%
Peg3 promoter = Peg3 promoter-driven luciferase inhibitors, primary screen, cell-based, HeLa, luciferase luminescence | HeLa PEG-Prom luciferase reporter, overnight | inhibition, % at 20 µM | 360,000 tested, 1.7% active;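 active means inhibition of at least 50% at 20 µM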
Large screens that a line does not name were inactive. Hits are enriched below; roughly 4.1% of the tested compounds scored in any of these assays.

O=[N+]([O-])c1ccc(N2CCN(C(=S)NCc3ccc(Cl)cc3)CC2)cc1	TWEAK Fn14 block 64
Nc1ccc(-c2cnc(-c3ccc(N)cc3)nc2)cc1	TWEAK Fn14 block 66.6
O=C1OC(Nc2nc(-c3ccc(F)cc3)cs2)c2ccccc21 (centres undefined)	TWEAK Fn14 block 59
CC(=O)OCCCNc1cc(Sc2ccc(Cl)cc2)c2nonc2c1[N+](=O)[O-]	Shn3 3UTR inh inconclusive, TRPM1 prom inh 75, TROY NFkB inh 51, TWEAK Fn14 block 79, Peg3 promoter 103
CCN(CC)C(=O)[C@H]1C[C@H](CC(=O)NCCC2=CCCCC2)C(=O)N2CCc3c([nH]c4cc(CCC(=O)N(C)C)ccc34)[C@]12C	none
C[C@H]1CN(S(=O)C(C)(C)C)[C@H](CCO)/C1=C\c1ccccc1 (some centres undefined)	none
COc1cccc(C(=O)Nc2nnc(-c3cccs3)s2)c1	TWEAK Fn14 block 70
C=CCNc1nc(NCc2cccc(OC)c2)c2sc(-c3ccccc3)cc2n1	none (no result: EBV LMP1 NFkB, TRPM1 prom inh)
Cc1ccc(NC(=O)CN2CCC(NC(=O)c3ccccc3F)CC2)cc1C	none
Cc1ccc(OCC(=O)OCC(=O)c2c(N)n(C)c(=O)n(C)c2=O)cc1C	none
CCCn1ncc(C(=O)NC2CCCN(Cc3ccc(Cl)cc3)C2)c1C (centres undefined)	none
CCn1c(C)cc(/C=C2/NC(=O)N(c3ccccc3)C2=O)c1C	TROY NFkB inh 74, TWEAK Fn14 block 74
Cc1ccc(NC(=O)COC(=O)C2=COCCO2)c([N+](=O)[O-])c1	none
COc1ccc(C2C(C(=O)c3ccccc3)=C(C)Nc3nc4ccccc4n32)c(OC)c1 (centres undefined)	TROY NFkB inh 52.9, TWEAK Fn14 block 75.8 (no result: TRPM1 prom inh)
COc1ccc(CCNc2ncnc3sccc23)cc1OC	Shn3 3UTR inh 90.6, TWEAK Fn14 block 50.1
COc1ccc(/C=C(\C#N)c2n[nH]c(Cn3cncn3)n2)cc1	none
CC[C@]1(C(=O)OC)[C@H]2C(=O)N(C)C(=O)[C@H]2[C@H]2CN=C(SCc3ccc(C)cc3)N21	none
CCOC(=O)N1C(=O)[C@@](CC)(c2ccccc2)N1C(=O)OCC	TRPM1 prom inh 75
O=C(Cc1ccccc1)N/N=C/c1cc(Br)cc(Cl)c1O	Peg3 promoter 53
CCCCCN=Cc1c(C)[nH]n(-c2nc3ccccc3s2)c1=O	EBV LMP1 NFkB 51.4, TWEAK Fn14 block 86.7
Cc1nnc(NC(=O)CSc2nc3ccccc3o2)s1	none
CCCc1ccc(OCc2ccc(C(=O)N3CCSCC3)o2)cc1	none
CC1=CC(=O)C=C/C1=C(/c1ccc(O)cc1C)c1ccccc1S(=O)(=O)O	Peg3 promoter 79
Cc1ccc(CS(=O)(=O)c2ccc(C(=O)N3CCCCC3)cc2[N+](=O)[O-])cc1	none
COc1ccc(NC(=O)Nc2nc(C(N)Cc3ccc(C(F)(F)F)cc3)cs2)cc1 (centres undefined)	Peg3 promoter 98 (no result: EBV LMP1 NFkB, TRPM1 prom inh)
Cc1cc(C(=O)COc2cccnc2[N+](=O)[O-])c(C)n1Cc1cccs1	none
O=C(Cc1cccc(NC(=O)C2CCN(C(=O)C3CCCCC3)CC2)c1)Nc1cccc(C(=O)N2CCCC2)c1	none
c1ccc(CNc2nc(-c3ccccc3)nc3ccccc23)cc1	none
CCCc1[nH]n(-c2nc3ccccc3s2)c(=O)c1C=NCCCOC	none
COCCNC(=O)c1cc(-c2ccncc2)nc2ccc(S(=O)(=O)N3CCOCC3)cc12	TROY NFkB inh 64.5
CCOc1ccc(NC(=O)C2CCN(S(=O)(=O)c3ccc4c(c3)NC(=O)C(C)S4)CC2)cc1 (centres undefined)	none
CCC1(O)C(=O)OCc2c1cc1n(c2=O)Cc2cc3c(N)cccc3nc2-1 (centres undefined)	EBV LMP1 NFkB 72.9, TRPM1 prom inh 71.8, TROY NFkB inh 72.0, TWEAK Fn14 block 72.1, Peg3 promoter 68.5
CCOc1ccc(C(=O)Nc2ccccc2-c2ccccc2)cc1Cl	none
COCC(=O)N(Cc1cc2ccccc2[nH]c1=O)c1ccccc1OC	TWEAK Fn14 block 79.4 (no result: TROY NFkB inh)
CCCc1ccc(C2C3=C(CC(C)(C)CC3=O)NC3=C2C(=O)c2ccccc23)cc1 (centres undefined)	TWEAK Fn14 block 55.0, Peg3 promoter 55.9
Cc1nc(C(=O)O)cc2c1[nH]c1ccccc12	none
Cc1ccc([C@H]2N[C@]3(CCCN(Cc4ccc(C(F)(F)F)cc4)C3=O)[C@H]3C(=O)N(C)C(=O)[C@@H]23)cc1	none (no result: TRPM1 prom inh)
Cc1cccc(OCC(=O)Nc2ccccc2N2CCCCC2)c1	none
CC1(C)Cc2c(sc3c2c(=O)n(Cc2ccccc2)c2nncn32)CO1	EBV LMP1 NFkB 54
Nc1ncnc2c(C3OC(CO)C(O)C3O)scc12 (centres undefined)	Shn3 3UTR inh 97, EBV LMP1 NFkB 71, TRPM1 prom inh 83, TROY NFkB inh 65, TWEAK Fn14 block 100, Peg3 promoter 90
Cc1ccc(NC(=S)Nc2ccc(C(C)C)cc2)cc1S(=O)(=O)N1CCCCCC1	TWEAK Fn14 block 67.3
O=C(c1ccco1)N1CCN(c2ncnc3c2nnn3Cc2ccccc2Cl)CC1	none
N#Cc1c(SCc2ccccc2)nc(N2CCOCC2)c2c1CCCC2	none
CC1=C(C(=O)N(C)C)C(c2ccc(C)s2)NC(=S)N1 (centres undefined)	none
CCNC(=S)Nc1ccc2c(c1)c(=O)n(C)n2Cc1cccc(C(F)(F)F)c1	none (no result: EBV LMP1 NFkB, TRPM1 prom inh)
C=CCN1C(=O)N(CC=C)c2cccc3cccc1c23	TROY NFkB inh 66
O=C(CSc1c(Cl)cccc1Cl)NC1CCCc2ccccc21 (centres undefined)	none
Cc1cc(C(=O)N/N=C/c2ccc3c(c2)OCO3)c(C)n1-c1ccc(F)cc1	TROY NFkB inh 50
CC(=O)C1=C(O)C(=O)N(CCC(=O)O)C1c1ccc(Cl)cc1Cl (centres undefined)	none
CCn1c(=O)cc(SCC(=O)Nc2ccc(C)cn2)c2ccccc21	Peg3 promoter 83
Nc1ncnc2c1ncn2[C@@H]1O[C@H](CNC(=O)[C@@H]2C[C@H](F)CN2)[C@@H](O)[C@H]1O	none
C(=C\c1ccccc1)/CN1CCN(C(c2cc3ccccc3o2)c2nnnn2Cc2ccccc2)CC1 (centres undefined)	none (no result: EBV LMP1 NFkB, TRPM1 prom inh)
CCCCCCn1c(=O)n2n(c1=O)C[C@]1(OC(=O)Nc3c(C)noc3C)CN(S(=O)(=O)c3ccc(C)cc3)C[C@]1(O)C2	none (no result: TRPM1 prom inh)
Cc1cccn2c(=O)c3cc(S(=O)(=O)c4ccc(F)cc4)c(=N)n(Cc4ccco4)c3nc12	TWEAK Fn14 block 56
